Reference: PubChem BioAssay AID1159580 (chemical genetic matrix, 2015)
Among all 5,500 compounds or so, about 2,000 (36%) were called active. Inconclusive results (about 18%) are left out. Some of the results follow. Unmarked numbers belong to inactive results. Cut-off read from the data, not from the text of the source: active = normalized growth mostly below about 0.91 (no sharp cut-off); inconclusive = no clear call, values can overlap the other calls; inactive = mostly above about 0.92.

Test: chemical genetic growth profiling, strain panel (AID 1159580);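 note: tested at 20 µM; growth read once vehicle control cultures reached saturation at 30 °C; 1 = growth at the plate median or of vehicle wells; lower values mean less growth of the strain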
Conditions: S. cerevisiae deletion strains, growth OD

SMILES: CC12CCC(OC(=O)c3ccccc3)CC1CCc1ccccc12 (configuration not stated)
- normalized growth (locus YAL021C, strain ccr4, stronger effect = lower value): 0.986
- normalized growth (locus YAL026C, strain drs2, stronger effect = lower value): 0.99
- normalized growth (locus YAL030W, strain snc1, stronger effect = lower value): 0.999
- normalized growth (locus YBL061C, strain skt5, stronger effect = lower value): 0.995
- normalized growth (locus YBR009C, strain hhf1, stronger effect = lower value): 1
- normalized growth (locus YBR023C, strain chs3, stronger effect = lower value): 0.995
- normalized growth (locus YBR171W, strain sec66, stronger effect = lower value): 0.968
- normalized growth (locus YBR231C, strain swc5, stronger effect = lower value): 0.939
- normalized growth (locus YBR279W, strain paf1, stronger effect = lower value): 1.01
- normalized growth (locus YCL011C, strain gbp2, stronger effect = lower value): 1
- normalized growth (locus YCL016C, strain dcc1, stronger effect = lower value): 0.991
- normalized growth (locus YCL061C, strain MRC1, stronger effect = lower value): 0.998
- normalized growth (locus YCL069W, strain vba3, stronger effect = lower value): 0.996
- normalized growth (locus YCR088W, strain abp1, stronger effect = lower value): 0.984
- normalized growth (locus YDL005C, strain med2, stronger effect = lower value): 0.987
- normalized growth (locus YDL040C, strain nat1, stronger effect = lower value): 0.979
- normalized growth (locus YDR001C, strain nth1, stronger effect = lower value): 0.985
- normalized growth (locus YDR069C, strain doa4, stronger effect = lower value): 0.98
- normalized growth (locus YDR137W, strain rgp1, stronger effect = lower value): 0.964
- normalized growth (locus YDR159W, strain sac3, stronger effect = lower value): 0.99
- normalized growth (locus YDR195W, strain ref2): 0.964
- normalized growth (locus YDR297W, strain sur2, stronger effect = lower value): 0.995
- normalized growth (locus YDR334W, strain swr1, stronger effect = lower value): 0.959
- normalized growth (locus YDR335W, strain msn5, stronger effect = lower value): 0.997
- normalized growth (locus YDR392W, strain spt3, stronger effect = lower value): 0.866
- normalized growth (locus YEL003W, strain gim4, stronger effect = lower value): 0.985
- normalized growth (locus YEL037C, strain rad23, stronger effect = lower value): 0.991
- normalized growth (locus YEL061C, strain CIN8 (second series), stronger effect = lower value): 0.841 (active)
- normalized growth (locus YER015W, strain faa2, stronger effect = lower value): 0.998
- normalized growth (locus YER016W, strain bim1, stronger effect = lower value): 0.907 (active)
- normalized growth (locus YER111C, strain swi4, stronger effect = lower value): 0.988
- normalized growth (locus YER155C, strain BEM2 (second series), stronger effect = lower value): 0.967
- normalized growth (locus YFR010W, strain ubp6, stronger effect = lower value): 0.992
- normalized growth (locus YGL167C, strain pmr1, stronger effect = lower value): 0.981
- normalized growth (locus YGL173C, strain kem1, stronger effect = lower value): 0.987
- normalized growth (locus YGL227W, strain vid30, stronger effect = lower value): 0.986
- normalized growth (locus YGL240W, strain doc1, stronger effect = lower value): 0.952
- normalized growth (locus YGL253W, strain hxk2, stronger effect = lower value): 1.01
- normalized growth (locus YHR013C, strain ard1, stronger effect = lower value): 0.855
- normalized growth (locus YHR027C, strain rpn1, stronger effect = lower value): 0.999
- normalized growth (locus YHR142W, strain chs7, stronger effect = lower value): 1.01
- normalized growth (locus YJL092W, strain hpr5, stronger effect = lower value): 0.989
- normalized growth (locus YJL095W, strain BCK1 (second series), stronger effect = lower value): 1
- normalized growth (locus YJL115W, strain asf1, stronger effect = lower value): 0.989
- normalized growth (locus YJL129C, strain trk1, stronger effect = lower value): 0.999
- normalized growth (locus YJL154C, strain vps35, stronger effect = lower value): 0.992
- normalized growth (locus YJL164C, strain tpk1, stronger effect = lower value): 0.989
- normalized growth (locus YJL166W, strain qcr8, stronger effect = lower value): 1
- normalized growth (locus YJL187C, strain SWE1, stronger effect = lower value): 1
- normalized growth (locus YKL160W, strain elf1, stronger effect = lower value): 1
- normalized growth (locus YKR026C, strain gcn3, stronger effect = lower value): 0.965
- normalized growth (locus YKR091W, strain srl3, stronger effect = lower value): 0.984
- normalized growth (locus YLL001W, strain dnm1, stronger effect = lower value): 1.01
- normalized growth (locus YLL026W, stronger effect = lower value): 0.993
- normalized growth (locus YLL041C, strain sdh2, stronger effect = lower value): 0.994
- normalized growth (locus YLR027C, strain aat2, stronger effect = lower value): 1.01
- normalized growth (locus YLR221C, strain rsa3, stronger effect = lower value): 1
- normalized growth (locus YLR258W, strain gsy2, stronger effect = lower value): 1
- normalized growth (locus YLR262C, strain YPT6 (second series), stronger effect = lower value): 1.04
- normalized growth (locus YLR320W, strain mms22, stronger effect = lower value): 1
- normalized growth (locus YLR342W, strain FKS1, stronger effect = lower value): 0.987
- normalized growth (locus YLR357W, strain rsc2, stronger effect = lower value): 0.986
- normalized growth (locus YLR370C, strain arc18, stronger effect = lower value): 0.995
- normalized growth (locus YLR384C, strain iki3, stronger effect = lower value): 1
- normalized growth (locus YML120C, strain ndi1, stronger effect = lower value): 1
- normalized growth (locus YMR058W, strain fet3, stronger effect = lower value): 1
- normalized growth (locus YMR125W, strain sto1, stronger effect = lower value): 0.975
- normalized growth (locus YMR129W, stronger effect = lower value): 0.986
- normalized growth (locus YMR205C, strain PFK2, stronger effect = lower value): 1.01
- normalized growth (locus YMR231W, strain pep5, stronger effect = lower value): 0.99
- normalized growth (locus YNL071W, strain lat1, stronger effect = lower value): 0.992
- normalized growth (locus YNL209W, strain ssb2, stronger effect = lower value): 0.997
- normalized growth (locus YNL248C, strain rpa49, stronger effect = lower value): 1.01
- normalized growth (locus YNL322C, strain KRE1 (second series), stronger effect = lower value): 0.982
- normalized growth (locus YNR049C, strain mso1, stronger effect = lower value): 0.994
- normalized growth (locus YOR001W, strain rrp6, stronger effect = lower value): 0.999
- normalized growth (locus YOR070C, strain gyp1, stronger effect = lower value): 1.01
- normalized growth (locus YOR080W, strain dia2, stronger effect = lower value): 0.965
- normalized growth (locus YOR083W, strain WHI5, stronger effect = lower value): 0.995
- normalized growth (locus YOR106W, strain vam3, stronger effect = lower value): 1.01
- normalized growth (locus YOR265W, strain rbl2, stronger effect = lower value): 0.998
- normalized growth (locus YOR270C, strain vph1, stronger effect = lower value): 1.06
- normalized growth (locus YOR290C, strain snf2, stronger effect = lower value): 0.955
- normalized growth (locus YPL051W, strain arl3, stronger effect = lower value): 1
- normalized growth (locus YPL078C, strain atp4, stronger effect = lower value): 1.01
- normalized growth (locus YPL106C, strain sse1, stronger effect = lower value): 0.992
- normalized growth (locus YPL240C, strain hsp82, stronger effect = lower value): 0.988
